A selection follows.
aSyn UTR act: Activators via SNCA 5'UTR binding, MLPCN. activity score, % (tested at 7.5 µM), hits read low. alpha-synuclein 5'UTR reporter, activators screen. 7.1% of 300,000 active. AID 1814, 2009; in the data active = activity score below about -60%
* = called active by the depositor.

Screening Cc1csc(Nc2ccc(Cl)cc2)n1 returned aSyn UTR act -113*.
`Cc1nc2c(-c3ccccc3)cnn2c(N2CCOCC2)c1C` gave aSyn UTR act -191*.
For CCOC(=O)c1cccc(NC(=O)c2ccco2)c1 the results were aSyn UTR act -77*.
Screening Cc1cc(CNC(=O)c2cc(COc3ccc(F)c(F)c3)on2)nn1C returned aSyn UTR act -124*.
Screening CCOc1ccc(C(=O)c2cc([N+](=O)[O-])ccc2N2CCOCC2)cc1 returned aSyn UTR act 79.
COc1ccccc1-c1cc(C(=O)NCCc2ccccc2)no1 was read as aSyn UTR act -114*.
`O=C(Nc1ccc(CN2CCOCC2)cc1)c1ccc(-c2cccc(Cl)c2)o1` gave aSyn UTR act -83*.
Screening CC(C)(C)Cc1nnc(NC(=O)CCc2ccccc2)s1 returned aSyn UTR act -124*.
COc1ccc(/C=N/Nc2ncc(Br)cn2)c(OC)c1 was read as aSyn UTR act -139*.
Cc1ccc(NC2=C/C(=N\S(=O)(=O)c3cccs3)c3ccccc3C2=O)c(C)c1 was read as aSyn UTR act 118.
Screening Cc1ccc(NC(=O)C(=O)NCC2CCCO2)cc1C (centres undefined) returned aSyn UTR act -96*.
Screening O=C(Nc1cccnc1Cl)c1cc2ccccc2o1 returned aSyn UTR act -166*.
Screening Cc1cc(NCCCN2CCOCC2)n2ncc(-c3ccccc3)c2n1 returned aSyn UTR act -95*.
`CCN(CC)C(=O)c1cc2sc3ccccc3c2s1` gave aSyn UTR act -134*.
`CSc1ccccc1NC(=O)c1ccc(CN2CCOCC2)cc1` gave aSyn UTR act -97*.
Screening O=C(Nc1cccnc1)c1cc(-c2cc(Cl)ccc2O)n[nH]1 returned aSyn UTR act -219*.
Screening COc1ccc(NC(=O)C/C(C)=N/NC(=O)c2ccccn2)c(OC)c1 returned aSyn UTR act -107*.
Screening Clc1ccc(OCCSc2ncccn2)cc1 returned aSyn UTR act -160*.
N#CCC(=O)N/N=C/c1cn(Cc2ccc(Cl)c(Cl)c2)c2ccccc12 was read as aSyn UTR act 61.
COC(=O)c1cc(C(=O)N2CCN(c3cccc(C)c3C)CC2)cc([N+](=O)[O-])c1 was read as aSyn UTR act 78.
`O=C(O)c1ccc(COc2ccc(CO)cc2Cl)cc1` gave aSyn UTR act -92*.
Cn1cc(CNC(=O)c2ccc3nc(Cc4ccccc4F)oc3c2)cn1 was read as aSyn UTR act -84*.
For CC(Oc1ccc(Cl)cc1Cl)C(=O)Nc1cccc(O)c1 (centres undefined) the results were aSyn UTR act -62*.
For N/C(=N\OC(=O)c1cccc(Br)c1)c1ccccn1 the results were aSyn UTR act 72.
Screening CCC(=O)Nc1cccc(C(=O)/C=C/c2ccccc2)c1 returned aSyn UTR act -208*.
`CCNc1nc(Oc2ccc(C#N)cc2)cc(C(F)(F)F)n1` gave aSyn UTR act 59.
Oc1ccccc1/C=N/N1CCN(c2ccccn2)CC1 was read as aSyn UTR act -115*.
CC(C)N1CC(O)=C(c2nc3ccccc3[nH]2)C1=N was read as aSyn UTR act -74*.
Screening CCC1CC(C(=O)Nc2ccccc2)C(=O)O1 (centres undefined) returned aSyn UTR act -64*.
Cc1cc(/C=C(\C#N)C(=O)NCc2ccco2)c(C)n1-c1cccnc1 was read as aSyn UTR act -100*.
Screening O=C1c2ccccc2CN1CCSC(=S)N1CCOCC1 returned aSyn UTR act -105*.
O=C(COc1ccc2ccccc2c1Br)NC(=S)Nc1cccc(CO)c1 was read as aSyn UTR act -66*.
For CCN(C(=O)CN1C(=O)S/C(=C\C=C\c2ccccc2)C1=O)C1CCS(=O)(=O)C1 (centres undefined) the results were aSyn UTR act -118*.
For CCCNC(=O)c1cccc(COc2ccccc2OC)c1 the results were aSyn UTR act -107*.
Screening CC1(C)Cc2nc3oc4c(=S)nc[nH]c4c3cc2CO1 returned aSyn UTR act -64*.
`Cc1ccnc2nc(C(=O)Nc3ccc(N4CCOCC4)cc3)nn12` gave aSyn UTR act -73*.
For CCCn1c(=O)c(C(=O)N/N=C/c2ccccc2F)c(O)c2ccccc21 the results were aSyn UTR act -95*.
COc1ccc(-c2cnn3c4c(c(C)nc23)CCN4C(C)C)cc1OC was read as aSyn UTR act -70*.
COc1ccc(-c2nc(-c3cccs3)no2)cc1 was read as aSyn UTR act 83.
`Oc1ccc(N=C/C=C/c2cccc(Br)c2)cc1-c1nc2ccccc2s1` gave aSyn UTR act -99*.
O=C(c1ccccc1)c1c[nH]c2cc3c(cc2c1=O)OCCO3 was read as aSyn UTR act -67*.
For CCc1ccc2oc(-c3cccc(NC(=O)c4cccnc4)c3)nc2c1 the results were aSyn UTR act -167*.
Screening C(=N\Nc1cc(N2CCCCC2)ncn1)/c1ccco1 returned aSyn UTR act -129*.
O=C(NC(=S)Nc1ccccc1F)c1ccc(Br)o1 was read as aSyn UTR act -66*.
`Fc1cccc(Cl)c1CSc1nnc(-c2ccncc2)o1` gave aSyn UTR act -109*.
N#C/C(=C\c1ccc(F)cc1)c1nc(-c2ccco2)cs1 was read as aSyn UTR act -167*.
O=C(Nc1ccc2oc(-c3ccncc3)nc2c1)c1ccc([N+](=O)[O-])o1 was read as aSyn UTR act -118*.
CC(C)(C)c1cc[n+](C2=C([O-])c3ccccc3C(=O)/C2=N\S(=O)(=O)c2cccs2)cc1 was read as aSyn UTR act 69.
Screening CCOC(=O)N1CCC(NC(=O)c2oc3c(F)cccc3c2C)CC1 returned aSyn UTR act -62*.
Cc1cccc(Nc2ncnc3ccccc23)c1 was read as aSyn UTR act -98*.
`CCn1nc(C(=O)Nc2ccc(C)c(C)c2)c(Cl)c1Cl` gave aSyn UTR act -91*.
`Cc1ccc(NC(=O)c2ccc(F)cc2)nc1` gave aSyn UTR act -107*.
Screening Cc1cccc(OCC(=O)Nc2ccc(NC(=O)c3ccco3)cc2)c1 returned aSyn UTR act -67*.
For O=C(Nc1ccc2c(c1)CCC2)c1c(F)cccc1Cl the results were aSyn UTR act -159*.
Screening O=C1/C(=C/c2cccs2)CCC/C1=C\c1cccs1 returned aSyn UTR act -125*.
For COc1ccc(-c2nc(-c3ccc(Br)cc3)no2)c(OC)c1 the results were aSyn UTR act -105*.
For CC1CN/C(=C\C(=O)c2ccccc2)C(=O)N1 (centres undefined) the results were aSyn UTR act -110*.
Screening C/C(=N\Nc1nc2ccccc2[nH]1)c1ccc(Cl)s1 returned aSyn UTR act -104*.
Screening O=C(Nc1nc2c(s1)CCCC2)c1cccnc1 returned aSyn UTR act -164*.
`O=C(Nc1ccc2nc(-c3ccco3)c(-c3ccco3)nc2c1)NC1CC1` gave aSyn UTR act -65*.
COc1cc(/C=N/NC(=O)c2cccs2)ccc1OCc1ccccc1 was read as aSyn UTR act -105*.
`CSc1ccccc1C(=O)Nc1nc2ccccc2[nH]1` gave aSyn UTR act -133*.
CC(C)(C)OC(=O)N/N=C/c1c[nH]c2ccccc12 was read as aSyn UTR act -140*.
Screening COc1ccc(Oc2ccc(/C=C/C(=O)c3ccc(O)cc3)cc2[N+](=O)[O-])cc1 returned aSyn UTR act -97*.
CC(C)CCNCC(O)CON=C1c2ccccc2-c2ccccc21 (centres undefined) was read as aSyn UTR act 86.
For CC(=O)n1nc(-c2ccco2)nc1SCc1ccccc1 the results were aSyn UTR act -89*.
O=C(N/N=C/c1cccs1)c1n[nH]c2c1CCC2 was read as aSyn UTR act 68.

High-throughput results: PubChem, Broad Institute
